PubChem BioAssay AID1212 (NMMLSC, 2008)
Calls of active or inactive are those of the source.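 The calls were made as follows: active = blocks over 60% of fluorescent estradiol binding at 10 µM; inactive = the rest.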

Molecular target: G-protein coupled estrogen receptor 1 (Homo sapiens) (UniProt Q99527)
Test: displacement of E2-Alexa633 from GPER – cell-based, Cos7 GPR30-GFP, flow cytometry, 10 µM, primary screen (AID 1212)
Conditions: fluorescent estrogen competition, at 10 µM; hits give high values

inhibition, inactive:
COc1ccc(NS(=O)(=O)c2ccc3c(c2)[C@H]2C=CC[C@H]2[C@@H](c2cccc(OC)c2OC)N3)cc1 44%
CC1CCC2(C)c3[nH]c4ccccc4c3CCN2C1=O (stereo not drawn) 2%

outcome, inactive:
O=C(O)COc1cc2oc(=O)c3c(c2cc1Cl)CCCC3
CCC(Oc1ccc2c3c(c(=O)oc2c1C)CCC3)C(=O)OC (stereo not drawn)
COc1cc(C2C3C(C)N(C)C(=O)N(C)C3N(C)C(=O)N2C)ccc1O (stereo not drawn)
CC1(C)Cc2[nH]c(=O)c(C(=O)O)cc2CO1
CCCCCCc1cc2c3c(c(=O)oc2cc1OCC(=O)OC)CCC3
Oc1ccc2c(c1)c1c3n2CCNC3CCC1 (stereo not drawn)
